PubChem BioAssay AID1159580 (chemical genetic matrix, 2015)
The campaign covered roughly 5,500 compounds. About 2,000 (36%) were called active. Inconclusive results (about 18%) are left out. Rule as the data show it: active = normalized growth mostly below about 0.91 (no sharp cut-off); inconclusive = no clear call, values can overlap the other calls; inactive = mostly above about 0.92. The list shows a part of the results.

Assay: chemical genetic growth profiling, strain panel (AID 1159580);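 also: tested at 20 µM; growth read once vehicle control cultures reached saturation at 30 °C; 1 = growth at the plate median or of vehicle wells; lower values mean less growth of the strain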
Settings: S. cerevisiae deletion strains, growth OD

Measured: normalized growth

O=[N+]([O-])c1cccc2cn[nH]c12
inactive: locus YAL021C, strain ccr4, hits give low values 1.01 | locus YAL026C, strain drs2, hits give low values 1 | locus YAL030W, strain snc1, hits give low values 1 | locus YAL040C, strain CLN3, hits give low values 0.985 | locus YBL061C, strain skt5, hits give low values 0.996 | locus YBR009C, strain hhf1, hits give low values 1 | locus YBR023C, strain chs3, hits give low values 0.991 | locus YBR171W, strain sec66, hits give low values 0.981 | locus YBR231C, strain swc5, hits give low values 0.982 | locus YBR279W, strain paf1, hits give low values 1 | locus YCL011C, strain gbp2, hits give low values 0.983 | locus YCL016C, strain dcc1, hits give low values 0.989 | locus YCL061C, strain MRC1 (second series), hits give low values 1 | locus YCL061C, strain MRC1, hits give low values 0.997 | locus YCL069W, strain vba3, hits give low values 0.986 | locus YCR088W, strain abp1, hits give low values 0.98 | locus YDL005C, strain med2, hits give low values 0.997 | locus YDL040C, strain nat1, hits give low values 1 | locus YDR001C, strain nth1, hits give low values 0.99 | locus YDR069C, strain doa4, hits give low values 0.982 | locus YDR137W, strain rgp1, hits give low values 0.996 | locus YDR159W, strain sac3, hits give low values 0.991 | locus YDR195W, strain ref2 1.02 | locus YDR297W, strain sur2, hits give low values 0.988 | locus YDR334W, strain swr1, hits give low values 0.997 | locus YDR335W, strain msn5, hits give low values 0.986 | locus YDR363W, strain ESC2, hits give low values 1.01 | locus YDR392W, strain spt3, hits give low values 1.02 | locus YEL003W, strain gim4, hits give low values 1 | locus YEL037C, strain rad23, hits give low values 1 | locus YEL061C, strain CIN8 (second series), hits give low values 0.979 | locus YER002W, strain NOP16, hits give low values 0.987 | locus YER015W, strain faa2, hits give low values 0.994 | locus YER016W, strain bim1, hits give low values 1 | locus YER111C, strain swi4, hits give low values 0.989 | locus YER155C, strain BEM2 (second series), hits give low values 1.01 | locus YFR010W, strain ubp6, hits give low values 0.988 | locus YGL167C, strain pmr1, hits give low values 0.998 | locus YGL173C, strain kem1, hits give low values 1.01 | locus YGL227W, strain vid30, hits give low values 1.01 | locus YGL240W, strain doc1, hits give low values 1.01 | locus YGL253W, strain hxk2, hits give low values 0.99 | locus YGR229C, strain SMI1, hits give low values 0.999 | locus YHR013C, strain ard1, hits give low values 1.05 | locus YHR027C, strain rpn1, hits give low values 0.994 | locus YHR030C, strain SLT2, hits give low values 1.03 | locus YHR079C, strain IRE1, hits give low values 1.03 | locus YHR142W, strain chs7, hits give low values 0.995 | locus YJL092W, strain hpr5, hits give low values 0.989 | locus YJL095W, strain BCK1 (second series), hits give low values 1 | locus YJL095W, strain BCK1, hits give low values 1.03 | locus YJL115W, strain asf1, hits give low values 0.984 | locus YJL129C, strain trk1, hits give low values 1 | locus YJL154C, strain vps35, hits give low values 0.981 | locus YJL164C, strain tpk1, hits give low values 0.988 | locus YJL166W, strain qcr8, hits give low values 0.992 | locus YJL187C, strain SWE1, hits give low values 0.999 | locus YJR066W, strain TOR1, hits give low values 0.947 | locus YJR075W, strain HOC1, hits give low values 1.01 | locus YKL160W, strain elf1, hits give low values 0.958 | locus YKR026C, strain gcn3, hits give low values 1 | locus YKR091W, strain srl3, hits give low values 0.988 | locus YLL001W, strain dnm1, hits give low values 0.999 | locus YLL026W, hits give low values 0.98 | locus YLL041C, strain sdh2, hits give low values 0.985 | locus YLR027C, strain aat2, hits give low values 1 | locus YLR113W, strain HOG1, hits give low values 1 | locus YLR221C, strain rsa3, hits give low values 0.995 | locus YLR258W, strain gsy2, hits give low values 0.983 | locus YLR262C, strain YPT6 (second series), hits give low values 1.01 | locus YLR320W, strain mms22, hits give low values 1 | locus YLR342W, strain FKS1, hits give low values 1.01 | locus YLR357W, strain rsc2, hits give low values 0.993 | locus YLR370C, strain arc18, hits give low values 0.994 | locus YLR384C, strain iki3, hits give low values 0.996 | locus YML120C, strain ndi1, hits give low values 0.991 | locus YMR058W, strain fet3, hits give low values 0.982 | locus YMR125W, strain sto1, hits give low values 0.967 | locus YMR129W, hits give low values 0.993 | locus YMR205C, strain PFK2, hits give low values 0.991 | locus YMR231W, strain pep5, hits give low values 1 | locus YNL071W, strain lat1, hits give low values 1.01 | locus YNL128W, strain TEP1, hits give low values 0.998 | locus YNL175C, strain NOP13, hits give low values 0.999 | locus YNL183C, strain NPR1, hits give low values 0.951 | locus YNL197C, strain WHI3, hits give low values 0.992 | locus YNL209W, strain ssb2, hits give low values 0.972 | locus YNL224C, strain SQS1, hits give low values 1 | locus YNL248C, strain rpa49, hits give low values 0.965 | locus YNL322C, strain KRE1 (second series), hits give low values 0.993 | locus YNR049C, strain mso1, hits give low values 1 | locus YOR001W, strain rrp6, hits give low values 1 | locus YOR070C, strain gyp1, hits give low values 0.992 | locus YOR080W, strain dia2, hits give low values 1.01 | locus YOR083W, strain WHI5 (second series), hits give low values 1 | locus YOR083W, strain WHI5, hits give low values 0.965 | locus YOR106W, strain vam3, hits give low values 0.981 | locus YOR231W, strain MKK1, hits give low values 1.01 | locus YOR265W, strain rbl2, hits give low values 0.996 | locus YOR270C, strain vph1, hits give low values 0.992 | locus YOR290C, strain snf2, hits give low values 0.986 | locus YPL051W, strain arl3, hits give low values 0.972 | locus YPL078C, strain atp4, hits give low values 0.995 | locus YPL106C, strain sse1, hits give low values 0.957 | locus YPL240C, strain hsp82, hits give low values 0.992 | locus YPL256C, strain CLN2, hits give low values 0.997
